Several values for one entry are separate records, joined by “and”; a condition that tells them apart may be missing. Equal values may be shown once. Inconclusive results are not listed. The source holds several records for some structures; these can differ, active in one and inactive in another. Activity calls are given as the source filed them. Rule for the calls, unless noted: active = hit-call score of the fitted dose curve at least 0.9, where 1 is the maximum; inactive = score below 0.9.
Columns and labels:
[1] = CCTE_Mundy_HCI_Cortical_NOG_BPCount: CCTE's Neurite Outgrowth Assay in rat cortical cells for Branch Point Count, Mundy Lab (AID 2284237);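 for AC50: branch points counted about two days after chemical exposure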
Procedure, shortened: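 Measured 50.33 h after dosing, this morphology endpoint uses rat primary cortical cultures labelled for betaIII-tubulin. Branch points are quantified by high-content imaging, with DMSO as negative control and baseline.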

[2] = CCTE_Mundy_HCI_hNP1_Casp3_7: CCTE's Caspase-Glo 3/7 Assay in human neuroprogenitor cells for Apoptosis, Mundy Lab (AID 2284240)
Procedure, shortened: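 Luminescent caspase-3/7 readout, 26.5 h post-dose, in human neural progenitor cells from WA09 embryonic stem cells. Cells grew 40–44 h at 37 °C, 5% CO2 before chemical addition. Activity analysed as signal increase over DMSO baseline.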

[3] = CCTE_Mundy_HCI_Cortical_Synap_Neur_Matur_NeuronCount: CCTE's Synaptogenesis and Neurite Maturation Assay in rat cortical cells for Neuron Count, Mundy Lab (AID 2284242; active = hit-call score of the fitted dose curve at least 0.9, where 1 is the maximum;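 for AC50: hits reduce neuron count versus DMSO baseline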)
Procedure, shortened: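 Neuron counts come from automated high-content imaging of Hoechst nuclei and MAP2/synaptophysin immunostaining at DIV 12, with loss of signal judged against DMSO. Cultures of rat cortical cells had glial growth arrested by AraC at DIV 5; chemical exposure began DIV 7.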

[4] = CCTE_Mundy_HCI_hNP1_CellTiter: CCTE's Cell Titer-Glo 2 Assay in human neuroprogenitor cells for Viability, Mundy Lab (AID 2284241; active = hit-call score of the fitted dose curve at least 0.9, where 1 is the maximum;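 for AC50: a hit is a drop in ATP luminescence versus DMSO meaning reduced viability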)
Procedure, shortened: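 Viability read as luminescent ATP content (CellTiter-Glo, 30 min room temperature) twenty-four hours after dosing, relative to DMSO. Cells: WA09-derived hNP1 neuroprogenitors on poly-L-ornithine/laminin, plated 40 to 44 hours before chemical.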

[5] = UKN4_HCS_LUHMES_cell_viability: Viability Assessment in the University of Konstanz (UKN) Leist Lab Neurite Outgrowth Assay in human LUHMES cells (UKN4) (AID 2284232)
Procedure, shortened: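 Viability was read by high-content imaging of calcein-AM/H-33342-stained cells after 24 h toxicant exposure, staining included. Cells: human LUHMES on day 2 of dopaminergic differentiation, dosed shortly after attachment; DMSO baseline, bidirectional curve fitting.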

[6] = CCTE_Mundy_HCI_Cortical_NOG_NeuronCount: CCTE's Neurite Outgrowth Assay in rat cortical cells for Neuron Count, Mundy Lab (AID 2284236; active = hit-call score of the fitted dose curve at least 0.9, where 1 is the maximum;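 note: neurons counted by imaging betaIII-tubulin and Hoechst stained cortical cells; cells exposed to compound for about 48 hours before fixation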)
Procedure, shortened: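 Read-out: neuron number by high-content imaging of betaIII-tubulin (Alexa Fluor-488) and Hoechst-labelled rat primary cortical cells.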

[7] = UKN2_HCS_IMR90_cell_viability: Viability Assessment in the University of Konstanz (UKN) Leist Lab Neural Crest Cell Migration Assay in human induced IMR90 Pluripotent Stem Cells (UKN2) (AID 2284233);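 note: cells exposed to compound for 24 h after a 24 h migration phase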
Procedure, shortened: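 Viability read as calcein-AM fluorescence by high-content imaging, Hoechst co-stain, 30 min. Human iPSC (IMR90) neural crest cells had migrated 24 h into stopper-defined gaps before 24 h chemical exposure. Fitted bidirectionally relative to DMSO.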

[8] = TAMU_HCS_1.5hr_SingleDonor1434_Cytotoxicity: Cytotoxicity Assessment using High-content Screening (HCS) Fluorescent Imaging for the Texas A&M University (TAMU) 1.5-hr Human Induced Pluripotent Stem Cell (iPSC)-derived Cardiotoxicity Assay (AID 2284234; active = hit-call score of the fitted dose curve at least 0.9, where 1 is the maximum)
Procedure, shortened: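 Nuclear counts from Hoechst 33342 imaging define cytotoxicity here, with EC10 (10% cell-count loss relative to DMSO) as point of departure. iPSC cardiomyocytes received 0.2-100 uM test chemical in 0.5% DMSO for 1.5 h at 37 C.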

[9] = TAMU_PeakParms_SingleDonor1434_QT: Texas A&M University (TAMU) 1.5-hr Human Induced Pluripotent Stem Cell (iPSC)-derived Cardiomyocytes Calcium (Ca+2) Flux Assay for Cardiotoxicity: QT (decay-rise ratio) (AID 2284235; active = hit-call score of the fitted dose curve at least 0.9, where 1 is the maximum)
Procedure, shortened: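 Decay/rise ratio of calcium-flux fluorescence scored after 90 min exposure (37C) of donor 1434 iPSC cardiomyocytes to 0.2–100 uM (0.5% DMSO). Beat-cessation and severe-notch points removed; POD is EC05, a 5% rise over DMSO.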

[10] = read-out: Collagen I, COL1A1 (gene 1277); assay: BSK_MyoF_CollagenI: BioMAP Diversity Plus: MyoF Assay for Collagen I Biomarker Activity (AID 2284238); conditions: primary human lung fibroblasts
Procedure, shortened: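 Lung fibroblasts (human primary) dosed, 24 h; Collagen I by ELISA; positive-direction fit vs DMSO control. Parallel SRB total-protein staining (0.1% SRB, 10% TCA fixation, 560 nm) flags overt cytotoxicity.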

[11] = read-out: Collagen III, COL3A1 (gene 1281); assay: BSK_MyoF_CollagenIII: BioMAP Diversity Plus: MyoF Assay for Collagen III Biomarker Activity (AID 2284239); conditions: primary human lung fibroblasts
Procedure, shortened: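 ELISA read-out of collagen III from human lung fibroblasts after 24 h of chemical treatment. The DMSO control served as negative control and baseline, with values fitted in the positive direction.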

[12] = read-out: Interleukin 17F (IL17F), IL17F (gene 112744); assay: BSK_BT_xIL17F: BioMAP Diversity Plus: BT Assay for Interleukin 17F (IL17F) Biomarker Activity (AID 2284243); conditions: primary human B cells with PBMC
Procedure, shortened: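 Compound was added to co-cultures of human B cells and PBMC. After 24 hours, IL-17F released into the medium was measured with LumineX xMAP technology. Responses were then fitted upward relative to DMSO.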

[13] = read-out: Actin alpha 1 (ACTA1), ACTA1 (gene 58); assay: BSK_MyoF_ACTA1: BioMAP Diversity Plus: MyoF Assay for Actin alpha 1 (ACTA1) Biomarker Activity (AID 2284244); conditions: primary human lung fibroblasts
Procedure, shortened: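 alpha-SMA levels read by ELISA against DMSO baseline, 24 h post-dose, in primary human lung fibroblasts. Parallel cultures stained with 0.1% SRB after 10% TCA fixation (560 nm) to flag overt cytotoxicity.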

[14] = read-out: Interleukin 2 (IL2), IL2 (gene 3558); assay: BSK_BT_xIL2: BioMAP Diversity Plus: BT Assay for Interleukin 2 (IL2) Biomarker Activity (AID 2284245); conditions: primary human B cells with PBMC
Procedure, shortened: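 Secreted IL-2 was read by Luminex xMAP from B cells co-cultured with PBMC (human primary) 24 h post-dosing; activity was analysed as gain of signal relative to DMSO vehicle.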

[15] = read-out: Basic fibroblast growth factor (bFGF), FGF2 (gene 2247); assay: BSK_MyoF_bFGF: BioMAP Diversity Plus: MyoF Assay for Basic fibroblast growth factor (bFGF) Biomarker Activity (AID 2284246); conditions: primary human lung fibroblasts
Procedure, shortened: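 bFGF was measured by ELISA in primary human lung fibroblasts 24 h after chemical addition. Signal was analysed as positive-direction change relative to DMSO baseline.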

[16] = read-out: Collagen IV, COL4A1 (gene 1282); assay: BSK_MyoF_CollagenIV: BioMAP Diversity Plus: MyoF Assay for Collagen IV Biomarker Activity (AID 2284247); conditions: primary human lung fibroblasts
Procedure, shortened: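 Collagen IV quantified by ELISA in human lung fibroblast cultures 24 h after chemical treatment, with DMSO as baseline. Parallel SRB staining (0.1% SRB after TCA fixation, 560 nm) flags overt cytotoxicity.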

[17] = read-out: Plasminogen activator inhibitor-1 (PAI1), SERPINE1 (gene 5054); assay: BSK_MyoF_PAI1: BioMAP Diversity Plus: MyoF Assay for Plasminogen activator inhibitor-1 (PAI1) Biomarker Activity (AID 2284256); conditions: primary human lung fibroblasts
Procedure, shortened: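 Primary human lung fibroblasts are dosed and incubated 24 h. PAI-1 is then measured by ELISA, while parallel cultures undergo SRB staining for overt cytotoxicity. Increases over DMSO define activity.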

[18] = read-out: Interleukin-8 (IL8), CXCL8 (gene 3576); assay: BSK_MyoF_IL8: BioMAP Diversity Plus: MyoF Assay for Interleukin-8 (IL8) Biomarker Activity (AID 2284261); conditions: primary human lung fibroblasts
Procedure, shortened: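 IL-8 levels were measured by ELISA in human lung fibroblasts harvested 24 h after compound addition. Responses were analysed as gain of signal over the DMSO baseline.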

Decorin, DCN (gene 1634) = assay: BSK_MyoF_Decorin: BioMAP Diversity Plus: MyoF Assay for Decorin Biomarker Activity (AID 2284265); conditions: primary human lung fibroblasts
Procedure, shortened: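 Compound is added to lung fibroblast cultures; cells incubate 24 h; decorin is then measured by ELISA; the response is analysed upward against DMSO controls.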

[19] = BSK_MyoF_SRB: Viability Assessment in the BioMAP Diversity Plus: MyoF Assay (AID 2284267); conditions: primary human lung fibroblasts;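 note: total protein by SRB absorbance in parallel cultures as cytotoxicity measure; cells assessed 24 h after compound addition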
Procedure, shortened: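 Cytotoxicity read-out: after 10% TCA fixation, parallel human lung fibroblast cultures were stained with 0.1% SRB at 24 h post-dosing and read at 560 nm; DMSO served as baseline.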

For CCOP(=S)(OCC)SCCSCC, the outcome [1] was “inactive”, the outcome [2] was “inactive” and the outcome [3] was “inactive”.
In the case of CN1COCN(Cc2cnc(Cl)s2)C1=N[N+](=O)[O-], the outcome [1] is reported as “inactive”, the outcome [2] is reported as “inactive” and the outcome [4] is reported as “inactive”. For the same compound, the outcome [3] was “inactive”.
For CC(C)N(C(=O)SCC(Cl)=C(Cl)Cl)C(C)C, the AC50 [5] was 19.3 µM (active), the outcome [6] was “inactive” and the outcome [1] was “inactive”. The outcome [2] was “inactive”, the outcome [4] was “inactive” and the AC50 [3] was 24.6 µM (active).
For CC1=NNC(=O)N(/N=C/c2cccnc2)C1, the outcome [6] was “inactive”, the outcome [1] was “inactive” and the outcome [2] was “inactive”.
With CCOP(=S)(OCC)OC(Cl)C(Cl)(Cl)Cl (stereo unspecified) the outcome [7] was “inactive”, the AC50 [6] was 50 µM (active) and 21.7 µM (active) and the AC50 [1] was 50 µM (active) and 28.7 µM (active). The AC50 [2] was 50.5 µM (active), the outcome [2] was “inactive” and the AC50 [4] was 78.1 µM (active) and 88.7 µM (active). The AC50 [3] was 21.8 µM (active) and the outcome [3] was “inactive”.
For COP(=O)(OC)OC(Br)C(Cl)(Cl)Br (stereo unspecified), the AC50 [7] was 21.6 µM (active), the AC50 [6] was 30.2 µM (active) and 29.5 µM (active) and the AC50 [1] was 30.4 µM (active) and 22.1 µM (active). For the same compound, the AC50 [2] was 11.9 µM (active), the outcome [2] was “inactive” and the AC50 [4] was 17.8 µM (active) and 85 µM (active). For the same compound, the AC50 [3] was 26.1 µM (active) and the outcome [3] was “inactive”.
With C=C(C)[C@H]1Cc2c(ccc3c2O[C@@H]2COc4cc(OC)c(OC)cc4[C@@H]2C3=O)O1 the AC50 [8] was 0.01 µM (active), the outcome [9] was “inactive” and the AC50 [6] was 0.135 µM (active). The AC50 [1] was 0.0175 µM (active) and the AC50 [4] was 0.159 µM (active).
For C[N+]1(C)CCCCC1, the outcome [1] was “inactive” and the outcome [2] was “inactive”.
For CCOP(=O)(OCC)Oc1cc(C)nc(C(C)C)n1, the outcome [7] was “inactive”, the outcome [6] was “inactive” and the outcome [1] was “inactive”. The outcome [2] was “inactive” and the outcome [4] was “inactive”.
With O=[N+]([O-])c1cc(C(F)(F)F)c(Cl)c([N+](=O)[O-])c1Nc1ncc(C(F)(F)F)cc1Cl the AC50 [7] was 1.48 µM (active), the AC50 [6] was 1.94 µM (active) and the AC50 [1] was 0.74 µM (active). For the same compound, the AC50 [10] was 2.52 µM (active), the AC50 [11] was 2.72 µM (active) and the AC50 [2] was 2.95 µM (active). For the same compound, the AC50 [4] was 2.4 µM (active), the AC50 [3] was 0.717 µM (active) and the AC50 [12] was 1.35 µM (active). For the same compound, the AC50 [13] was 2.27 µM (active), the AC50 [14] was 3.34 µM (active) and the AC50 [15] was 3.75 µM (active). The AC50 [16] was 2.27 µM (active), the AC50 [17] was 2.2 µM (active) and the AC50 [18] was 20 µM (active). The AC50 (Decorin, DCN (gene 1634)) was 5.88 µM (active) and the AC50 [19] was 2.6 µM (active).
For CCOP(=S)(OCC)Oc1ccc2c(C)c(Cl)c(=O)oc2c1, the outcome [6] was “inactive”, the AC50 [1] was 86.4 µM (active) and the AC50 [2] was 73.8 µM (active). The AC50 [4] was 38.6 µM (active) and the outcome [3] was “inactive”.
In the case of CCOC(=O)CC(SP(=O)(OC)OC)C(=O)OCC (stereo unspecified), the outcome [5] is reported as “inactive”, the outcome [7] is reported as “inactive” and the outcome [1] is reported as “inactive”. The outcome [2] was “inactive” and the outcome [4] was “inactive”.
For CCOP(=S)(OCC)Oc1ccc([N+](=O)[O-])cc1, the outcome [8] was “inactive”, the outcome [9] was “inactive” and the AC50 [1] was 24.7 µM (active). For the same compound, the outcome [2] was “inactive” and the outcome [3] was “inactive”.
For CCOP(=S)(Oc1cnc(C(C)(C)C)nc1)OC(C)C (stereo unspecified), the outcome [7] was “inactive”, the AC50 [6] was 28 µM (active) and the outcome [6] was “inactive”. For the same compound, the AC50 [1] was 22.8 µM (active), the outcome [1] was “inactive” and the AC50 [2] was 91.4 µM (active). For the same compound, the outcome [2] was “inactive”, the outcome [4] was “inactive” and the AC50 [3] was 20.1 µM (active). The outcome [3] was “inactive”.
